Measurements as given in PubChem BioAssay (NCI).
About 83,000 compounds went through this panel and 20% of them were active in at least one assay; those are over-represented in the sample as a whole.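 Each cell line was grown in a 96-well plate and treated with one concentration of compound for 48 hours. Values below 10 were considered active.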 The source made the active and inactive calls.

The compounds below were run on OVCAR-8 ovarian (assay: NCI-60 one-dose screen, 48 h (100 = growth as untreated, 0 = no growth, -100 = all killed)). Conditions: 10 µM unless noted.
Protocol: Growth inhibition of the OVCAR-8 human tumor cell line is measured as a screen for anti-cancer activity. Cells are grown in 96 well plates and exposed to the test compound for 48 hours. Compounds are tested at a single concentration, which is 10^-5 M for most compounds. The reported endpoint is percent growth (GI% or GIPRCNT), where numbers from 0 - 100% represent growth inhibition, and numbers from -100% - 0 represent cell death. For example, a value of 40 represents 60% growth inhibition. A value of 0 means no net growth occurred over the course of the experiment. A value of -40 indicates 40% of cells at the beginning of the experiment died by the end of the experiment. A value of -100 means all cells are dead at the end of the experiment.
NCI-60 Human Tumor Cell Lines Screen was performed using the standard one-dose NCI protocol, which is described in more detail at https://dtp.cancer.gov/discovery_development/nci-60/default.htm.
Compounds with GIPRCNT values below 10 were considered active. Activity score was based on GIPRCNT using the following formula: […]
Score is 0 for GIPRCNT values of 100 or above, 50 for GIPRCNT values of 0, and 100 for GIPRCNT values of -100.

| Structure (SMILES) | growth |
| --- | --- |
| Cn1c2ccccc2c2nn(Cc3ccccc3)c(=O)nc21 | 107% (inactive) |
| CC(C)OC1=C(Cl)C(=O)c2ccccc2C1=O | 75.9% (inactive) |
| Cc1c(NCC(=O)Nc2nc3ccccc3[nH]2)c(=O)n(-c2ccccc2)n1C | 99.9% (inactive) |
| O=C1/C(=C/c2ccc(Cl)cc2)CN(Cc2cn(CCCNc3ccnc4cc(Cl)ccc34)nn2)C/C1=C\c1ccc(Cl)cc1 | -42.3% (active) |
| O=C1/C(=C/c2ccccc2F)CNC/C1=C\c1ccccc1F | 2.92% (active) |
| COC(=O)c1cc(-c2ccc(C)cc2)n(C(=O)CSc2nc3sc(C(N)=O)c(C)c3c(=O)n2Cc2ccccc2)n1 | 104% (inactive) |
| COc1cc(CNCCCN2C(=O)c3ccc4c5c(ccc(c35)C2=O)C(=O)N(CCCNCc2cc(OC)c(OC)c(OC)c2)C4=O)cc(OC)c1OC | -52% (active) |
| C=CC[P+](c1ccccc1)(c1ccccc1)c1ccccc1 | 45.8% (inactive) |
| CCOc1ccc(/C=N\N2CCCCCC2)cc1OCC | 101% (inactive) |
| NC1=NC(c2ccccc2OS(=O)(=O)c2ccc(Br)cc2)n2c(nc3ccccc32)N1 (stereo not given) | 88.3% (inactive) |
| O=C(C[Si](CC(=O)c1cccc(C(F)(F)F)c1)CC(=O)c1cccc(C(F)(F)F)c1)c1cccc(C(F)(F)F)c1 | 90.9% (inactive) |
| COc1cc2cc(Oc3ccc(NC(=O)Nc4cccc(C(F)(F)F)c4)cc3)c(C)nc2cc1OCCN1CCCCC1 | -38.7% (active) |
| CCC(C)Oc1cc(/C=N/NC(=O)c2cnn3c2NC(c2ccccc2)C3)ccc1OC (stereo not given) | 47.2% (inactive) |
| CC1SC(c2ccc(Cl)cc2)N(CCc2cccs2)C1=O (stereo not given) | 4.04% (active) |
| O=c1[nH]c(=O)n(Cc2ccc(F)cc2)cc1F | 94.2% [50 µM] (inactive) |
| COc1ccc(-c2nc(Nc3ccc(F)cc3)nc(Nc3ccc4c(c3)nc(C)n4Cc3ccccc3)n2)cc1 | 17.9% (inactive) |
| Cc1nc2cc(Nc3nc(N4CCCCC4)nc(N4CCOCC4)n3)ccc2n1Cc1ccccc1 | 27.6% (inactive) |
| CSc1ccc(OC(C)=O)cc1C | 100% (inactive) |
| C=C(C)CCCC(C)CC#N (stereo not given) | 106% (inactive) |
| Cc1nc2cc(Nc3nc(Nc4ccc(F)cc4)nc(N4CCN(C)CC4)n3)ccc2n1Cc1ccccc1 | 11.6% (inactive) |

| Structure (SMILES) | growth |
| --- | --- |
| COc1cccc(OC)c1OC(=O)c1ccccc1 | 106% (inactive) |
| O=c1[nH]c(=S)c2c(n1CCCO)CCC2 | 102% (inactive) |
| CC(C)(C)[Si](C)(C)OC1[C@@H](COC(=O)NC(=O)CCl)O[C@@H](n2cnc3c(N)ncnc32)[C@H]1O[Si](C)(C)C(C)(C)C (stereo not given in full) | -7.49% (active) |
| O=c1[nH]c(-c2ccncc2)nc2sc3c(c12)CCCCCC3 | 69.2% (inactive) |
| COc1cccc(C2CC(=O)Nc3cc4c(cc32)OCO4)c1OC (stereo not given) | 98.6% (inactive) |
| O=c1onc(-c2ccccc2)c2ccccc12 | 103% (inactive) |
| O=C(O)c1ccccc1Oc1cc(-c2ccco2)nc(OCCBr)n1 | 103% (inactive) |
| N#Cc1c(-c2cccc(F)c2)cc(-c2ccc(Br)s2)[nH]c1=O | 83.3% (inactive) |
| CCCCCCCCCCCCCCCC[N+]1(C)CCOCC1 | 16.1% (inactive) |
| CCOc1ccc(-c2cnnn2-c2nonc2-n2cccc2)cc1 | 25.9% (inactive) |
| C=C1CC[C@@H]2[C@@](C)(CCC[C@]2(C)C(=O)O)[C@@H]1CC[C@H](CO)CCO | 104% (inactive) |
| O=C(Nc1ccc(F)cc1)c1ccc(C(=O)Nc2ccc(F)cc2)cc1 | 99.6% (inactive) |
| O=C(N/N=C(\CS(=O)(=O)c1ccccc1)c1cc2ccccc2oc1=O)c1ccccc1 | 100% (inactive) |
| O=c1nc(NO)[nH]c(=O)n1Cc1ccc(F)cc1 | 109% (inactive) |
| COc1nc2c(cc1S(=O)(=O)c1ccccc1)CCc1c-2cnn1-c1ccccc1Cl | 59.8% (inactive) |
| COC(=O)c1c2c(c(C)[n+]([O-])c1C)C(=O)C=C(NCc1cccc(Cl)c1)C2=O | -14.4% (active) |
| COc1cc(-c2nc3ccccc3o2)cc(CN2CCN(c3ccccc3)CC2)c1O | 78.3% (inactive) |
| Cc1cc(=O)[nH]n1-c1cc(Cl)ccc1N | 103% (inactive) |
| COc1ncc(F)c(OC)n1 | 97.3% (inactive) |
| Cc1ccc(S(=O)(=O)N2CCc3ccc(O)c4c3C2Cc2cc(Cl)ccc2-4)cc1 (stereo not given) | 75.4% (inactive) |
